# High-throughput results from PubChem.
# MBD2 inh = inhibitors of MBD2 binding to methylated DNA, primary screen, biochemical, TR-FRET, DNA-binding domain, human; inhibition, % at 4.4 µM; AID 686964, 2013; Methyl-CpG-binding domain protein 2 (Homo sapiens), Q9UBB5; 370,000 tested, 0.31% active; MBD2 binding to methylated oligonucleotide; in the data active means inhibition above about 13%
# Target sequence (Q9UBB5 whole entry, looked up, the tested form may be a part): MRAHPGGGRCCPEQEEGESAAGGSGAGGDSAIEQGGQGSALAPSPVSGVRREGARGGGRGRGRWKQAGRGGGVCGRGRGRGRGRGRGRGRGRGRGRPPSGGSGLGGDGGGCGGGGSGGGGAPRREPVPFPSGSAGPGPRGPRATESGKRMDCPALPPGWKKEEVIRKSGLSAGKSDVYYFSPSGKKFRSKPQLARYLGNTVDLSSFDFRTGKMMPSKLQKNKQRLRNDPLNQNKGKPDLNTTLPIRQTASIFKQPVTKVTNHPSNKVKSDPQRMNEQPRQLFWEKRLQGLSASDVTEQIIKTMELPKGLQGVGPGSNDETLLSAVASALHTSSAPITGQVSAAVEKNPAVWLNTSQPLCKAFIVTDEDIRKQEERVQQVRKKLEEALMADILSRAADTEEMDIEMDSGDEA
# PfG6PD inh = PfG6PD enzyme inhibitors, primary screen, biochemical, fluorescence intensity, uHTS; glucose-6-phosphate dehydrogenase-6-phosphogluconolactonase (Plasmodium falciparum 3D7); PfGluPho enzyme, NADPH resazurin-diaphorase fluorescence; inhibition, % at 20 µM; 350,000 tested, 0.78% active; AID 504690, 2011;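 active means inhibition reaching at least a set limit at 20 µM in the primary screen, cut at about 59% in these data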;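 further: 0% = DMSO wells with substrate and 100% = DMSO wells lacking glucose-6-phosphate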
# M18AAP inhibitor = PfM18AAP inhibitors, malaria aminopeptidase, primary screen, biochemical, QFRET, recombinant enzyme. M18 aspartyl aminopeptidase (Plasmodium falciparum 3D7). H-Glu-NHMec fluorogenic cleavage. inhibition, % at 7.35 µM. 290,000 tested, 1.2% active;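 active means inhibition above the campaign mean inhibition over all tested compounds plus 3 SD, cut at about 28% in these data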;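 further: 0% = plate median of test compound wells and 100% = 2 mM ZnCl2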
# UHRF1 MBD2 ctr = UHRF1 methylated DNA binding inhibitors, primary screen, counter-screen for MBD2 inhibitor project, biochemical, TR-FRET, human UHRF1, single concentration. E3 ubiquitin-protein ligase UHRF1 (Homo sapiens), Q96T88. 370,000 tested, 0.75% active. UHRF1 binding to methylated oligo. inhibition, % at 4.4 µM; in the data active means inhibition above about 21%;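 further: UHRF1 SRA domain binding a hemimethylated CpG hairpin DNA probe; 0% = median of test compound wells and 100% = reference inhibitor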
# PRMT1 FP inh = PRMT1 methyltransferase inhibitors, primary screen, biochemical, fluorescence polarization. AID 652257, 2013. inhibition, % at 2.79 µM. 370,000 tested, 1.3% active. recombinant PRMT1, activity-based probe fluorescence polarization;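 active means inhibition above about 21% made by adding two undisclosed values, limit read from the data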
# An asterisk follows results filed as active; . = no result shown. Most compounds without a hit are left out; they make up all but 3.3% or so of the library.
SMILES,MBD2 inh,PfG6PD inh,M18AAP inhibitor,UHRF1 MBD2 ctr,PRMT1 FP inh
CC1(C)CC(=O)C(C(c2ccc(F)cc2)C2C(=O)CC(C)(C)CC2=O)C(=O)C1,-3.9,-18.8,-0.1,-3.5,-4.7
[S-]C(=Nc1ccc(Cl)cc1)N[n+]1ccccc1,-2.0,48.3,7.2,58.0*,0.9
O=C(NNS(=O)(=O)c1ccc([N+](=O)[O-])cc1)C(=O)Nc1cccc(C(=O)O)c1,-6.8,24.9,31.0*,0.8,2.5
O=c1cc2oc3cc(O)c(O)cc3c(-c3ccccc3O)c-2cc1O,.,12.6,43.8*,.,.
COc1cc(OC)cc(C(=O)NCC(=O)OCc2nc3ccccc3s2)c1,2.5,-4.7,1.0,14.3,4.6
C=CCn1c(C)cc(C(=O)CSc2nnc(C3CC3)n2C2CC2)c1C,-0.6,38.5,.,-0.5,-0.2
O=C(CCc1ccccc1-c1ccccc1CCNC(=O)c1ccc(F)c(F)c1)NCc1ccccc1,-4.6,.,.,-1.7,-4.2
O=C(N/N=C/c1ccc(Cl)cc1)C(=O)N1CCCCCC1,-0.5,1.1,-0.6,27.1*,-1.7
COc1ccc(NC(=O)CN(C)C(=O)c2cc(-c3ccco3)nc3ccccc23)cc1,11.9,12.9,.,29.0*,16.6
CC(=O)N(c1ccccc1)c1nc(/C=C/C(=O)Nc2c(C)cc(C)cc2C)cs1,-1.8,-9.3,0.0,98.9*,-0.6
C=C1C(=O)[C@]23C[C@H]1CC[C@H]2[C@]1(C)CCC[C@@](C)(C(=O)OC)[C@H]1C[C@@H]3O,2.8,.,.,-1.8,24.4*
COC(=O)/C=c1/s/c(=C(/C#N)C(=O)N2CCOCC2)n(-c2ccccc2)c1=O,1.9,-5.8,9.0,79.8*,-2.8
COc1ccc(N2C(=O)CC(Sc3nccc(C)n3)C2=O)cc1 (stereo not drawn),-2.7,2.0,-11.5,-0.6,1.6
O=C(O)c1cccc2cccc(-c3c4ccc(=O)c(O)c-4oc4c(O)c(O)ccc34)c12,66.5*,50.7,.,91.6*,32.2*
CN1CCN(C(=S)C(=O)Nc2ccccc2)CC1,4.8,11.7,-7.2,22.5*,3.9
CCN1C[C@@H]2[C@@H]3C(=O)N(C)C(=O)[C@@H]3[C@](CC)(C(=O)OC)N2C1=NCc1ccccc1,10.4,5.8,.,21.1*,2.1
CCC(CC)c1nnc(NC(=O)C2CC(=O)N(CCc3ccc(OC)c(OC)c3)C2)s1 (stereo not drawn),-2.4,-8.5,.,-0.8,2.6
S=c1[nH]nc(COc2ccccc2)n1/N=C/c1ccco1,-1.6,13.9,28.2*,1.2,0.4
CC(=O)C1=C(C)NC(SCC(=O)c2ccc(F)cc2)=C(C#N)C1CC(C)C (stereo not drawn),0.7,40.2,-7.3,3.1,27.5*
CN=C1SC(C(=O)Nc2ccccc2Cl)CC(=O)N1c1ccc(OC(F)(F)Cl)cc1 (stereo not drawn),3.9,-5.0,-0.6,0.1,3.5
CN[C@H]1CCc2cc(OC)c(OC)c(OC)c2-c2ccc(N(C)CC(OC)OC)c(=O)cc21,1.8,2.1,13.3,4.7,2.9
O=S(=O)(c1ccc(NC(=S)N2CCOCC2)cc1)N1CCCCC1,9.5,-3.4,.,2.2,2.0
CN1/C(=C\C=N\NC(=O)c2ccccc2Br)C(C)(C)c2ccccc21,5.3,-17.9,31.1*,-2.6,1.0
Cc1ccc(C(=O)NCC(=O)N(C)CC(=O)Nc2c(Cl)cccc2Cl)s1,-4.6,-2.1,.,22.9*,-3.0
CC(C)(O)C#Cc1ccc(C(=O)N2CCCC(CCC(=O)NCc3ccccc3F)C2)cc1 (stereo not drawn),3.0,-15.6,-0.8,-3.1,-2.3
SMILES,MBD2 inh,PfG6PD inh,M18AAP inhibitor,UHRF1 MBD2 ctr,PRMT1 FP inh
COc1ccccc1NC(=O)N1CCN(c2ccc3nncn3n2)CC1,7.0,18.4,-5.2,24.0*,-1.9
O=C(O)c1ccc(NC2OC[C@@H](O)[C@H](O)[C@H]2O)cc1 (stereo partly drawn),4.2,-13.3,.,52.3*,4.8
O=C1c2ccccc2OC2(C=Cc3ccccc3O2)N1Cc1ccccc1 (stereo not drawn),5.3,-10.6,-0.3,7.8,-1.1
O=C(C(=O)c1ccc(O)c(O)c1)c1ccc(O)c(O)c1,0.5,-17.7,.,2.0,3.3
CCN1CCN(C(=S)Nc2cccc([N+](=O)[O-])c2)CC1,-5.4,10.9,5.9,-1.6,-1.3
S=c1[nH]nc(Cc2cccc3ccccc23)n1-c1ccccc1,-3.6,18.9,2.6,2.6,7.7
c1ccc(NC2=Nc3cccc4cccc2c34)cc1,2.6,47.5,5.6,1.1,-1.7
COc1ccc(NC(=O)c2ccc(S(=O)(=O)N3CC(C)OC(C)C3)cc2)cc1 (stereo not drawn),0.1,-10.0,.,-1.3,-2.7
CC(C)N(C(=O)Nc1ccc2nsnc2c1)C(C)C,-1.4,55.0,16.1,15.0,25.3*
NNC(=O)c1oc2nc(-c3ccco3)cc(-c3ccco3)c2c1N,8.3,3.9,19.8,10.7,38.3*
Cc1noc(C)c1C(=O)N1CCC1(C)C(=O)NS(=O)(=O)c1ccc(Cl)cc1 (stereo not drawn),1.5,.,.,12.3,3.5
COC[C@H]1O[C@]2(c3ccccc3)CO[C@H]1[C@@H](/C=C/c1ccccc1)C2,0.6,.,.,2.6,-2.5
Nc1cccc2c(O)cc(S(=O)(=O)O)cc12,.,49.5,.,.,.
C/C(=N\Nc1ccc(Cl)cc1)c1ccncc1,-6.1,55.3,-0.2,-2.6,0.1
CC1CCCC(NC(=O)CCNC(=O)c2ccc([N+](=O)[O-])cc2)C1C (stereo not drawn),-0.1,-7.5,1.9,3.2,-1.7
O=C1CSC(=S)N1N=Cc1ccc(OCc2ccccc2)cc1,-3.8,-10.5,.,-3.8,17.5
O=C(O)CCCCCn1c(SCC(=O)c2ccc(O)c(O)c2)nc2ccsc2c1=O,0.7,-22.6,47.3*,7.4,23.7*
Cc1ccc(OCC(=O)N/N=C/c2cn(C)c3ccccc23)cc1,0.9,7.3,5.9,5.0,4.5
Cc1cc(NC(=S)Nc2cccc3ccccc23)n[nH]1,1.5,7.8,4.4,-1.7,23.3*
COc1ccc(CCNC(=O)CSc2cc(=O)[nH]c(N)n2)cc1OC,8.0,-6.3,-5.9,23.5*,1.4
Cc1ccc[n+](C2C(c3ccc([N+](=O)[O-])cc3)C(C#N)=C([S-])NC2(O)C2CC2)c1 (stereo not drawn),8.6,30.3,-0.9,0.2,23.4*
CC(NS(=O)(=O)c1ccc(Cl)cc1)C(=O)NCc1ccco1 (stereo not drawn),9.7,-5.4,7.8,24.6*,20.9
CCOC(=O)N1CCC(N2C(=O)c3ccccc3C2Nc2ccc3c(c2)OCCO3)CC1 (stereo not drawn),-5.0,4.8,-1.3,-1.9,-1.5
COc1ccc(C(=O)CCN2CCN(c3ccccc3OC)CC2)cc1,-0.6,-2.7,-2.9,-0.1,15.2
CC(C)Cn1c(=S)[nH]c2cc(C(=O)O)ccc2c1=O,-4.1,-47.6,15.8,-0.5,-6.4
Cc1sc2ncnc(Sc3ccccc3C(=O)Nc3ccc(C#N)cc3)c2c1C,3.5,-11.3,4.0,-0.9,1.9
N#CC1=C(N)OC2=C(C(=O)CCC2)C1c1ccc2c(c1)OCO2 (stereo not drawn),1.1,19.2,14.7,1.0,-1.0
